High-throughput results deposited in PubChem by National Center for Advancing Translational Sciences (NCATS).
Vaccinia mCherry = inhibitors of vaccinia virus infection (mCherry reporter signal) | Vaccinia virus mCherry reporter infection, fluorescence | Potency, µM (titrated, usually from 36.5 µM), without a hit: top-dose activity change, negative = inhibition, actives largely listed as inhibitors | 310,000 tested, 0.63% active; calls by dose curve; tested in A549 cells; also: potency is read from the fitted curve at half-maximal effect; nearly all actives have a fitted effect of over 35% in size
HCMV antiviral = blocks human cytomegalovirus replication. activity change, negative = inhibition, % at 57.5 µM. HFF cells, HCMV-luciferase reporter, 72 h; stronger effect = lower value. AID 1259415. 410,000 tested, 4.5% active; in the data active = activity change below about -60%; inconclusive = no clear call, values can overlap the other calls; inactive = above about -39%
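Screen run at 2 compound doses on HFFs infected with reporter HCMV, MOI 1 PFU/cell. Luciferase activity from cell lysates at 72 h post infection gave inhibition relative to buffer-only and Salinomycin wells.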
FMDV inh = foot and mouth disease virus antiviral activity; FMDV antiviral cell-based qHTS; 410,000 tested, 1.2% active; AID 1159524; Potency, µM (series often up to 57.9 µM), for the others: at the highest dose activity change, negative = inhibition, hits mostly inhibitors; calls by dose curve; tested in HEK293T cells; also: read-out not given here; potency is read from the fitted curve at half-maximal effect; nearly all actives have a fitted effect of over 45% in size
VACV Venus inh = vaccinia inhibition (Venus reporter); Vaccinia virus Venus reporter expression, fluorescence; 330,000 tested, 0.46% active; Potency, µM (top dose mostly 36.5 µM), for the others: top-dose activity change, negative = inhibition, actives largely listed as inhibitors; calls by dose curve; tested in A549 cells; also: potency is read from the fitted curve at half-maximal effect; nearly all actives have a fitted effect of over 30% in size
Lassa entry inh = blocks Lassa virus binding to or entry into cells; Lassa virus pseudotype entry inhibition, cell reporter; Potency, µM (doses to about 37.9 µM), without a hit: at the highest dose activity change, negative = inhibition, most hits filed as inhibitors; 300,000 tested, 1.2% active; AID 540256; calls by dose curve; tested in HEK293 cells; also: potency is read from the fitted curve at half-maximal effect; nearly all actives have a fitted effect of over 50% in size
Marburg entry inh = inhibitors of Marburg virus binding or cell entry; Potency, µM (highest dose often 37.8 µM), for the others: at the highest dose activity change, negative = inhibition, usual class: inhibitors; 300,000 tested, 1.8% active; Marburg virus pseudotyped entry inhibition, cell reporter; calls by dose curve; tested in HEK293 cells; also: potency is read from the fitted curve at half-maximal effect
Active calls of the source: *; i = inactive; u = inconclusive; x = no result given; [ ] = remark or other dose. Compounds with a hit are over-represented: about 6.5% of the library has one in this group of screens. % is scaled to controls: 0 for no effect and ±100 for the full control effect.

SMILES	Vaccinia mCherry	HCMV antiviral	FMDV inh	VACV Venus inh	Lassa entry inh	Marburg entry inh
O=C1[C@H](c2ccccc2)[C@@H](c2ccncc2)N1c1ccncc1	x	-18	x	x	x	x
CCc1cnc2c(c1SCCC(C)C)c(=O)n(C)c(=O)n2C	-10%	0	-14%	-9%	u	x
S=C(NN=Cc1ccccn1)N(Cc1ccccn1)Cc1ccccn1	5.6µM*	-77*	-15%	u	u	1.3µM*
C#Cc1cccc(C(=O)NCc2nc(-c3cccc(NC(=O)c4ccccn4)c3)oc2C)c1	i	x	37%	0%	x	x
COc1ccccc1N(C)S(=O)(=O)c1ccc(C(=O)OCC(=O)Nc2cc(C)on2)cc1	x	u	12%	x	-11%	9%
CCC1(C2CCN(Cc3ccc(C)s3)CC2)NC(=O)N(CC2COc3ccccc3O2)C1=O (stereo unspecified)	-22%	x	-20%	-18%	x	x
CCN1CCN(c2cc(N3CCCC3)c(F)cc2[N+](=O)[O-])CC1	u	u	-11%	u	u	21µM*
COc1ccc(C2/C=C\CN(C(=O)C3CC3)[C@H](Cc3ccccc3)C(=O)N2Cc2ccc(F)cc2)cc1 (stereo partly specified)	u	x	0%	u	x	x
COc1ccc(CC(=O)NNC(=S)Nc2ccccc2)cc1Cl	i	-70*	-5%	12%	9%	-3%
O=S(=O)(c1cccs1)N1CCN(c2ccc(O)cc2)CC1	4µM*	u	-4%	-21%	u	u
Cc1cc(OCC(=O)NCC2(N3CCN(C)CC3)CCCCC2)cc(C)c1Cl	-8%	-82*	-4%	-25%	-24%[46.1 µM]	u
O=C(CCN1C(=O)/C(=C/c2ccccc2F)SC1=S)NCCc1ccc(O)cc1	x	-93*	-10%	x	x	x
COCCNC(=O)C(=O)NCC(c1ccc2c(c1)OCO2)N1CCOCC1 (stereo unspecified)	-1%	19	3%	0%	8%[46.1 µM]	x
COc1ccc(CN(C)CC2CCCN(CCc3ccccc3C)C2)cc1O (stereo unspecified)	-13%	-31	-11%	-26%	u	8.9µM*
COc1ccc(OC)c(S(=O)(=O)N2CCC(C(=O)Nc3cccc(C)c3)CC2)c1	-28%	-61*	x	-23%	3%	-27%
COc1ccc(NC(=O)CSc2nc3ccccc3n2-c2ccccc2)c([N+](=O)[O-])c1	x	-3	-26%	x	u	12µM*
CCCCNC(=O)c1ccc(NC(=O)C2CCCO2)cc1 (stereo unspecified)	x	-90*	42%	x	3%	14%
Brc1ccc(CN2CCc3nc(N4CCN(c5ncccn5)CC4)ncc3C2)cc1	-14%	-20	u	-25%	-7%[46.1 µM]	x
Brc1ccc(C2=Nn3c(nnc3-c3ccncc3)SC2)cc1	x	x	x	x	x	1%
COc1ccc(CNc2ncnc3ccc(-c4c(C)noc4C)cc23)c(OC)c1	x	x	24%	x	x	x
Cc1cc(C)n(CC(=O)NNC(=O)CCCOc2ccc(Cl)cc2C)n1	-23%	-61*	-21%	-21%	11%	-5%
COCc1c(C(=O)Nc2ccc3nc(N4CCOCC4)sc3c2)oc2ccccc12	u	-12	25µM*	-26%	u	u
O=C(NN/C(=N/S(=O)(=O)c1ccc(Cl)cc1)c1ccccc1)c1ccc(O)cc1	-15%	60	95%	-7%	u	20µM*
O=C(NCCc1ccc(Cl)cc1)c1ccc2c(c1)N(Cc1cccc(Cl)c1)C(=O)c1ccccc1S2(=O)=O	-18%	-35	-11%	-8%	-2%[46.1 µM]	x
Cc1ccc(S(=O)(=O)NCc2ccncc2)cc1C	i	-68*	3%	-22%	u	u
SMILES	Vaccinia mCherry	HCMV antiviral	FMDV inh	VACV Venus inh	Lassa entry inh	Marburg entry inh
CCn1c(-c2ccccc2)c(C(=O)CCl)c2ccccc21	-15%	-100*	18µM*	-18%	x	x
COc1ccccc1Nc1ncc(C(=O)N2CCN(Cc3ccc(OC)c(OC)c3OC)CC2)c2ccccc12	-15%	10	-12%	-19%	13µM*	u
COc1ccc(S(=O)(=O)N2CCOC2CNC(=O)C(=O)NCCc2c[nH]c3ccccc23)cc1 (stereo unspecified)	-10%	-2	22µM*	-18%	u	-10%
COc1cc2c(NC3CCN(C)CC3)nc(N3CCCCC3)nc2cc1OCCCN(C)C	u	x	x	10µM*	x	x
Cc1ccc(S(=O)(=O)NC(CC(C)C)C(=O)NCC(c2ccco2)N2CCCCC2)cc1 (stereo unspecified)	x	x	10µM*	x	x	x
COc1cccc(/C=C(\C#N)c2nc3ccccc3c(=O)[nH]2)c1OC	-3%	-8	-25%	8%	8%[46.1 µM]	x
CCN(CC)c1ccc(C=C2C(=O)NC(=S)NC2=O)cc1	x	-29	22µM*	x	x	x
CN(C)c1ccc(-c2cccc(C3CC=CC4C3C(=O)N(Cc3ccccc3)C4c3ccc(C(F)(F)F)cc3)c2)cc1 (stereo unspecified)	-5%	u	-1%	-13%	x	x
COc1ccc(CC(=O)NNC(=O)CCC(=O)Nc2cc(C)ccc2C)cc1	-18%	-104*	-9%	-9%	-8%	-8%[46.1 µM]
COc1cc(NC(=O)CSc2ccc(-c3ccccn3)nn2)cc(OC)c1	11µM*	u	0%	u	u	u
COc1ccc(-n2nc3c(N4CCC(C(=O)NCCc5ccco5)CC4)nnc(C)c3c2C)cc1	-24%[7.34 µM]	-31	-8%	-19%[7.34 µM]	x	x
COc1ccc(-[n+]2c(-c3ccccc3)cc(-c3ccc(C)cc3)cc2-c2ccccc2)cc1	u	-94*	u	u	u	u
CS/C(=C\[N+](=O)[O-])Nc1ccc(OC(F)(F)F)cc1	x	-61*	-23%	x	x	x
Cc1ccc2cc(C=C(C#N)C#N)c(N3CCCCC3)nc2c1	-19%	52	x	-10%	21%	-23%
CC(C)C[C@H]1CN([C@@H](Cc2ccccc2)CN2CCC[C@H]2CN2C(=O)C(=O)NC[C@@H]2Cc2ccc(O)cc2)C(=O)C(=O)N1CC1CCCCCC1	6%	-87*	3%	-4%	x	x
CC(=O)NC(Cc1ccc(Cl)cc1)C(=O)NCC(N)C(=O)c1ccccc1 (stereo unspecified)	-25%	x	x	-11%	x	x
O=C(O)c1ccc2c(ccc3nn(-c4ccc(/C=C/c5ccc(-n6nc7ccc8cc(C(=O)O)ccc8c7n6)cc5[S+](=O)([O-])[O-])c([S+](=O)([O-])[O-])c4)nc32)c1	-10%	x	x	-15%	x	x
CCOC(=O)c1c(C)oc2nc(C)nc(N3CCN(c4cccc(C(F)(F)F)c4)CC3)c12	-21%	-64*	u	-26%	-14%[46.1 µM]	x
CC1(c2ccccc2)CC(C)(C)N(C(=O)c2ccccc2Cl)c2ccccc21 (stereo unspecified)	-8%	28	28µM*	-9%	-1%[46.1 µM]	20%[46.1 µM]
CCOc1ccccc1C(=O)Nc1c(NC)c2ccccc2oc1=O	-10%	21	-13%	0%	u	-16%[46.1 µM]
CC(=O)N1CCN(C2=NC(=O)/C(=C/c3ccc(OS(=O)(=O)c4ccccc4)cc3)S2)CC1	x	-70*	-15%	x	x	x
